Bioassay records as filed in PubChem BioAssay.
Rab9 promoter act: qHTS Assay for Rab9 Promoter Activators. Huh7 Rab9 promoter-luciferase reporter, luminescence, 24 h. Potency, µM (highest dose often 9.22 µM), actives largely listed as activators. hit rate 2.8% among 320,000. AID 485297, 2010; note: nearly all actives have a fitted effect of over 60% in size
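Huh7 reporter line, Rab9 promoter upstream of luciferase. Compound exposure 24 h at 37 °C in reduced-serum medium with 10% FBS. Read-out: luminescence.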
NPC1 promoter act: qHTS Assay for NPC1 Promoter Activators; Potency, µM (highest dose often 9.22 µM), most hits filed as activators; hit rate 2.4% among 320,000; Huh7 NPC1 promoter luciferase reporter, 24 h; note: nearly all actives have a fitted effect of over 60% in size
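Luminescence from an NPC1 promoter-driven luciferase reporter in stably transfected Huh7 cells was measured after 24 h compound treatment at 37 °C, followed by 10 min ambient incubation with luciferase detection reagent.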
ELG1 genotoxic: qHTS screen for small molecules that induce genotoxicity in human embryonic kidney (HEK293T) cells expressing luciferase-tagged ELG1. HEK293T ELG1-luciferase reporter, luminescence, 16 h. Potency, µM (titrated, usually from 46 µM), most hits filed as activators. hit rate 1.3% among 330,000; note: nearly all actives have a fitted effect of over 60% in size
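ELG1-luciferase HEK293T cells, 2,000/well; compound pinned in; 16 hr, 37 °C, 5% CO2; ONE-Glo, 30 min RT; luminescence on CCD imager.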
FLuc counter: qHTS profiling assay for firefly luciferase inhibitor/activator using purifed enzyme and Km concentrations of substrates (counterscreen for miR-21 project) | Luciferin 4-monooxygenase (Photinus pyralis), P08659 | purified FLuc, Km substrates, luminescence inhibition | Potency, µM (highest dose often 57.5 µM), actives largely listed as inhibitors | hit rate 6.9% among 360,000; note: nearly all actives have a fitted effect of over 55% in size
Target sequence (P08659 whole entry, looked up): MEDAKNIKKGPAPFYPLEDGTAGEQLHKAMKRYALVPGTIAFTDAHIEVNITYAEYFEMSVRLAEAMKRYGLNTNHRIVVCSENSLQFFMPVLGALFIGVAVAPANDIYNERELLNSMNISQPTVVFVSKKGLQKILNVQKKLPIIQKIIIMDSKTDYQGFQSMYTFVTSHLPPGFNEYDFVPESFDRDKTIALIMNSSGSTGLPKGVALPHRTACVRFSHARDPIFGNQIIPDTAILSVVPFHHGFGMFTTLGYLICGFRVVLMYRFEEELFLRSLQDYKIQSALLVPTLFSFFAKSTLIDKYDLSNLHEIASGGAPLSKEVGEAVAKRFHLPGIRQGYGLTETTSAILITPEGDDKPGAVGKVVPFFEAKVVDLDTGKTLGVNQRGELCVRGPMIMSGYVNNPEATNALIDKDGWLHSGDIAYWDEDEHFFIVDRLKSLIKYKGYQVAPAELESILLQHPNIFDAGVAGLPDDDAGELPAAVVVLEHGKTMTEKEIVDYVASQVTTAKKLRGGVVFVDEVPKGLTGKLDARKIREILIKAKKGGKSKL
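Purified P. pyralis luciferase (10nM final) with 10uM D-luciferin and 10uM ATP (Km levels) in 50mM Tris acetate pH 7.5, 10mM Mg acetate, 0.01% Tween-20, 0.05% BSA; qHTS 6-point titration, ~60 µM downward; luminescence read.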
ELG1 DNA repair: qHTS screen for small molecules that inhibit ELG1-dependent DNA repair in human embryonic kidney (HEK293T) cells expressing luciferase-tagged ELG1; HEK293T ELG1-luciferase reporter, luminescence, 16 h; DNA damage induced by 5-fluorouridine; Potency, µM (doses to about 46.1 µM), usual class: inhibitors; hit rate 2.3% among 330,000; AID 504467, 2011; note: nearly all actives have a fitted effect of over 55% in size
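HEK293T cells expressing luciferase-tagged ELG1 (2,000/well) received 5-Fluorouridine plus compound or DMSO for 16 hr at 37 °C. Luciferase was read by ONE-Glo luminescence after 30 min at room temperature.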
SMN2 splice enh: qHTS Assay for Enhancers of SMN2 Splice Variant Expression | HEK293 SMN2-luciferase splicing reporter, luminescence, 30-36 h | Potency, µM (highest dose often 46.1 µM), most hits filed as activators | hit rate 2.8% among 210,000; note: nearly all actives have a fitted effect of over 55% in size
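qHTS luciferase splicing reporter: luminescence rises when SMN2 exon 7 is included in transfected HEK293 cells. Compound exposure lasted 30-36 h at 37C, with 4.5 mM final sodium butyrate as control, followed by a ONE-Glo read.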
Large screens that a line does not name were inactive. In the library only some 9.3% were active in any assay of this set; here they are far more common. Calls come from the whole dose curve; as a rule, active = well fitted curve in the direction sought with a large enough effect; inconclusive = small, poorly fitted or top-dose-only effect, or another doubt; inactive = no such curve, though single readings can be large; an effect the other way counts as inactive or inconclusive.

O=C(O)CCc1ccc(-c2cccs2)o1	ELG1 DNA repair inconclusive
O=C(Nc1ccc2nccnc2c1)c1cnccn1	Rab9 promoter act inconclusive, NPC1 promoter act inconclusive, ELG1 genotoxic inconclusive, FLuc counter inconclusive, ELG1 DNA repair inconclusive
CCOC(=O)C1CCN(S(=O)(=O)C(F)(F)c2nc3ccccc3s2)CC1	FLuc counter 26.9µM, ELG1 DNA repair inconclusive
Cc1ccc(-c2nnc(SCC(=O)Nc3ccc4c(c3)oc3ccccc34)n2C)c(Cl)c1	FLuc counter 9.53µM, ELG1 DNA repair 18.4µM
CN(C)c1ccc(-c2noc(C3CCN(C(=O)Nc4ccc(Cl)cc4)CC3)n2)cc1	ELG1 DNA repair inconclusive (no result: SMN2 splice enh)
COc1ccc(N(CC(=O)NC2CCCCC2)C(=O)CNC(=O)c2cccs2)cc1OC	none (no result: SMN2 splice enh)
CCc1nnc(NC(=O)CSc2nnc(C(C)NC(=O)c3ccccc3F)n2C)s1 (stereo unspecified)	none (no result: SMN2 splice enh)
CCOC(=O)N1CCN(C(=O)C(CC(C)C)NS(=O)(=O)c2ccc(C)cc2)CC1 (stereo unspecified)	none (no result: SMN2 splice enh)
CCc1ccc(Nc2nnc(SCC(=O)N(C)CC(=O)Nc3ccccc3CC)s2)cc1	FLuc counter 6.7µM, ELG1 DNA repair 18µM
CCc1ccc(CNC(=O)CN(c2ccc(C)cc2)S(=O)(=O)N(C)C)cc1	none (no result: Rab9 promoter act, NPC1 promoter act, ELG1 genotoxic, ELG1 DNA repair)
Cc1ccc(-c2cc(C(=O)N/N=C/c3c(C)nn(C)c3C)c3ccccc3n2)cc1C	Rab9 promoter act inconclusive, ELG1 genotoxic inconclusive, FLuc counter 0.601µM, ELG1 DNA repair inconclusive, SMN2 splice enh inconclusive
Brc1ccccc1OCCCOc1cccc2cccnc12	Rab9 promoter act 3.98µM, NPC1 promoter act inconclusive, ELG1 genotoxic inconclusive, FLuc counter 10.7µM, ELG1 DNA repair inconclusive (no result: SMN2 splice enh)
Cc1ccc(C(=O)NC(=S)Nc2cc(-c3nc4ccccc4s3)ccc2C)cc1	ELG1 genotoxic inconclusive, FLuc counter 9.5µM, ELG1 DNA repair inconclusive
Cc1cc(C=C(C#N)C#N)c(C)n1-c1ccccc1	Rab9 promoter act inconclusive, NPC1 promoter act inconclusive, FLuc counter 4.8µM, ELG1 DNA repair inconclusive
Cc1csc(NC(=O)CCC(=O)c2cccs2)n1	ELG1 DNA repair inconclusive
COc1ccc(NC(=O)/C=C/c2ccc(Cl)cc2)cc1	Rab9 promoter act 2.5µM, NPC1 promoter act 2.1µM, SMN2 splice enh 11µM (no result: ELG1 genotoxic, FLuc counter, ELG1 DNA repair)
Cn1c(C(=O)NCC2CCCO2)cc2oc3ccccc3c21 (stereo unspecified)	Rab9 promoter act 1.6µM, NPC1 promoter act 2.8µM, ELG1 genotoxic inconclusive, FLuc counter 13µM, ELG1 DNA repair inconclusive
Cc1cccc(N2NC(=O)/C(=C/c3ccc(-c4ccc(Cl)c(C(=O)O)c4)o3)C2=O)c1	FLuc counter 23.9µM
Cc1cc(OCc2ccc(C(=O)n3cccn3)o2)ccc1Cl	Rab9 promoter act inconclusive, NPC1 promoter act inconclusive, ELG1 genotoxic inconclusive, FLuc counter inconclusive, ELG1 DNA repair inconclusive, SMN2 splice enh 11µM
O=C(Nc1ccc(Cl)c(S(=O)(=O)N2CCOCC2)c1)c1cccs1	ELG1 DNA repair 25.9µM (no result: Rab9 promoter act, NPC1 promoter act, FLuc counter, SMN2 splice enh)
Fc1ccc(NC(=S)N2CCCC(c3ccccc3)=N2)cc1	none (no result: SMN2 splice enh)
Cc1c(C(=O)N2CCc3ccccc32)oc2ccccc12	Rab9 promoter act 3.5µM, NPC1 promoter act inconclusive, ELG1 genotoxic 3.7µM, FLuc counter 0.95µM, ELG1 DNA repair inconclusive, SMN2 splice enh 3.5µM
COc1ccc(-c2nnc3c4ccccc4c(C)nn23)cc1	Rab9 promoter act inconclusive, NPC1 promoter act inconclusive, ELG1 genotoxic inconclusive, FLuc counter 15µM, ELG1 DNA repair inconclusive, SMN2 splice enh inconclusive
O=S(=O)(c1ccccc1)c1nc(-c2ccco2)oc1SCc1ccc(F)cc1	none (no result: Rab9 promoter act, NPC1 promoter act, ELG1 genotoxic, ELG1 DNA repair)
